This is a sample that favours compounds with a hit; in the whole collection about 0.77% have one here.
Mtb hypoxia inh = PubChem AID 1159583. M. tuberculosis hypoxia-regulated fluorescent reporter, fluorescence. fluorescence inhibition, % (concentration not given with the values). 0.1% of 300,000 active; in the data active means fluorescence inhibition mostly above about 23%, no sharp cut-off; inactive means mostly below about 17%
UGM FP inh = M. tuberculosis UGM enzyme inhibitors, primary screen, biochemical, fluorescence polarization, single point | 0.06% of 320,000 active | inhibition, % at 10 µM | purified UGM, fluorescence polarization probe displacement | UDP-galactopyranose mutase (Mycobacterium tuberculosis (strain ATCC 25618 / H37Rv)), … | AID 504406, 2011; in the data active means inhibition above about 10%, passing the limit was not always enough
RecA splice inh = Mtb RecA intein splicing inhibitors, primary screen, biochemical, fluorescence, HTS | Protein RecA (Mycobacterium tuberculosis (strain ATCC 25618 / H37Rv)), P9WHJ3 | cell-free RecA intein splicing | inhibition, % (no concentration beside the values) | 0.75% of 290,000 active; in the data active means inhibition above about 30%;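 further: 0% = vehicle wells and 100% = reference inhibitor control wells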
Mtb betalactam = beta-lactam sensitization of Mtb H37Rv, H37Rv. M. tuberculosis H37Rv growth with meropenem, percent inhibition. inhibition, % at 25 µM. 0.27% of 330,000 active. AID 434955, 2010; call rule not given here;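 further: growth measured after seven days incubation then overnight dye step; 0% = bacteria only wells and 100% = bacteria with antibiotic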
Rv3671c protease = Rv3671c serine protease inhibitors, primary screen, biochemical, fluorescence polarization, M. tuberculosis H37Rv. P9WHR9. 0.048% of 320,000 active. inhibition, % at 5.96 µM. AID 2606, 2010; in the data active means inhibition above about 38%;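 further: extracellular domain of Rv3671c used as enzyme; 0% = enzyme with DMSO and 100% = no enzyme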
Target sequence (P9WHR9 whole entry, looked up, the tested form may be a part): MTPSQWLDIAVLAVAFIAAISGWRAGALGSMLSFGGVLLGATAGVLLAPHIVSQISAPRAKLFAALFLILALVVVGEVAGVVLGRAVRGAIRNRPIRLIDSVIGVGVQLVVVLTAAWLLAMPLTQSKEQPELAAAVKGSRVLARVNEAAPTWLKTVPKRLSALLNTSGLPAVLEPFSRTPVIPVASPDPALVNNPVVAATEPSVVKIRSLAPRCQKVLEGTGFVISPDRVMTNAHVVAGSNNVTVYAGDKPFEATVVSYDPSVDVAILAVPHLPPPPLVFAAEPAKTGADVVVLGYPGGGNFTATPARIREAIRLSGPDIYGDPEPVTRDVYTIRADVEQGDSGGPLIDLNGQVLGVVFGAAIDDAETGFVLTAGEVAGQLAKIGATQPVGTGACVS
* hit, by the source's call; ? = inconclusive; nt = no result shown.

SMILES	Mtb hypoxia inh	UGM FP inh	RecA splice inh	Mtb betalactam	Rv3671c protease
CCOC(=O)CN1C=C(c2ccc3ccccc3n2)C(C[N+](=O)[O-])c2ccccc21 (configuration not stated)	9	17*	-115	-8	5
CCC(C)NC(=O)CCC(=O)OC1O[C@H]2OC3(C)CC[C@H]4[C@H](C)CCC(C1C)C24OO3 (some centres not stated)	74*	3	-1	-8	nt
COc1ccc(-n2nc(C(=O)NCC(=O)NC3CCCC(C)C3C)c3ccccc3c2=O)c(OC)c1 (configuration not stated)	35*	0	1	11	-1
O=C(C(=C([O-])c1ccccc1)[n+]1ccccc1)c1ccc([N+](=O)[O-])cc1	4	nt	nt	nt	nt
C#CCOCCOCCOCCNc1nc(N2CCN(C(=O)C(Cc3ccc(O)cc3)n3cc(C(N)CC(C)C)nn3)CC2)nc(N2CCN(C(=O)C(C(C)CC)n3cc(C(N)CC(C)C)nn3)CC2)n1 (configuration not stated)	7	nt	nt	nt	nt
CCOC(=O)C1=C(O)C(=Cc2ccc(CNC(=O)C(=O)Nc3ccccc3)o2)N=C1C	3	nt	nt	nt	nt
COc1ccc(CN2C(=O)C(Cc3ccccc3)Nc3ncnc(N4CCc5ccccc5C4)c32)cc1 (configuration not stated)	nt	2	35*	5	-8
CC(C)(C)OC(=O)NCCCCC(NC(=O)c1nc[nH]c1C(=O)NCc1ccccc1)C(=O)OC(C)(C)C (configuration not stated)	3	nt	nt	nt	nt
O=C1C(=Cc2cccnc2)Cc2ccc(Cl)cc21	2	nt	nt	nt	nt
COC(=O)/C(=C1/Oc2cc(C)oc(=O)c2S1)C(F)(F)F	nt	-1	44*	99	2
O=C1C2C3CCC(C3)C2C(=O)N1c1ccc(OS(=O)(=O)c2ccccc2)cc1 (configuration not stated)	0	4	-1	-8	10
O=C(O)c1ccccc1O	19	2	-2	-3	9
Cc1ccccc1CN1CC2CC(c3cnc(N4CCOCC4)s3)N3CCC[C@@]23C1=O (some centres not stated)	8	nt	nt	nt	nt
Nc1cc(Cl)c2nonc2c1[N+](=O)[O-]	40*	2	nt	101	-14
Cc1ccc(NC(=O)Nc2ccno2)cc1	89*	4	0	1	7
O=C(OCC#CCSc1nnc(-c2cccc3ccccc23)o1)c1cc2ccccc2o1	48*	2	nt	32	1
COc1ccc(N2C(=O)C(Cl)=C(NCc3ccccc3)C2=O)cc1	nt	3	36*	33	-11
COc1ccccc1-c1c(C)oc2cc(OC(=O)c3ccco3)ccc2c1=O	6	0	31*	1	-1
CCN1C(=O)/C(=C2\C=Cc3ccccc3N2CC)SC1=S	37*	3	2	32	-5
Cc1ccccc1CS(=O)(=O)c1nnc([C@H](CC(C)C)NC(=O)OC(C)(C)C)o1	-2	0	52*	?	2
COCCCn1c(=O)/c(=C\c2ccccc2OC(C)C)s/c1=C(/C#N)C(=O)Nc1ccc(C(=O)O)cc1	nt	15*	-10	nt	-18
Cc1ccc2nc(N/N=C\c3ccc([N+](=O)[O-])o3)nc(-c3ccccc3)c2c1	nt	-3	42*	100	5
O=c1oc(-c2ccccc2Cl)nc2ccsc12	-14	0	35*	97	9
NC(Cc1cccc2ccccc12)=NOC(=O)c1ccc2c(c1)OCO2	4	nt	nt	nt	nt
C=CC1=C(C(=O)O)N2C(=O)C(NC(=O)C(=NOCC(=O)O)c3csc(N)n3)C2SC1 (configuration not stated)	19	nt	nt	nt	nt
COCCN1C(=O)NC(CCc2ccccc2)C(C(=O)OC)C1C (configuration not stated)	-7	nt	nt	nt	nt
COC(=O)C1=C(C(=O)OC)C2N(Cc3ccccc3)c3ccccc3[C@@]23CC(C(=O)OC)N(C(=O)CC(C)C)C3=N1 (some centres not stated)	9	nt	nt	nt	nt
CCC(C)C(NC(=O)C(=Cc1ccccc1)NC(=O)c1ccc(OC)cc1)C(=O)O (configuration not stated)	5	nt	nt	nt	nt
COC(=O)C1=CC(C(=O)c2cccs2)=NN(c2ccc(OC)cc2)C1C(=O)OC (configuration not stated)	5	21*	15	6	0
COc1ccc(NC(=O)N(C)CC2Oc3ccc(NC(=O)c4ccncc4)cc3C(=O)N(C(C)CO)CC2C)cc1 (configuration not stated)	15	nt	nt	nt	nt

From PubChem BioAssay
